# In PubChem BioAssay (NCI):
# About 83,000 compounds went through this panel and 20% of them were active in at least one assay; those are over-represented in the sample as a whole.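 Each cell line was grown in a 96-well plate and treated with one concentration of compound for 48 hours. Values below 10 were considered active.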 Values without a mark were called inactive. Activity calls are given as the source filed them.
# Assays:
# Assay in all cases: NCI-60 one-dose screen, 48 h (100 = growth as untreated, 0 = no growth, -100 = all killed)
# Settings in all cases: 10 µM unless noted
# [1] = test system: NCI-H23 lung
# [2] = test system: NCI-H226 lung
# [3] = test system: NCI-H322M lung
# [4] = test system: HOP-62 NSCLC
# [5] = test system: NCI-H460 lung
# [6] = test system: HOP-92 NSCLC
# [7] = test system: NCI-H522 lung
# [8] = test system: A549/ATCC NSCLC
# [9] = test system: 786-0 renal
# [10] = test system: COLO 205 colon
# [11] = test system: DU-145 prostate
# [12] = test system: K-562 leukemia
# [13] = test system: MALME-3M melanoma
# [14] = test system: MDA-MB-231 breast
# [15] = test system: RXF 393 renal
# [16] = test system: SF-268 CNS
# [17] = test system: SF-295 CNS
# [18] = test system: SF-539 CNS
# [19] = test system: UACC-257 melanoma
# [20] = test system: M14 melanoma
Structure (SMILES),growth [1],growth [2],growth [3],growth [4],growth [5],growth [6],growth [7],growth [8],growth [9],growth [10],growth [11],growth [12],growth [13],growth [14],growth [15],growth [16],growth [17],growth [18],growth [19],growth [20]
C/C(Cc1ccc(Cl)cc1)=C(\c1ccc(O)cc1)c1ccc(Cl)cc1,85.2%,93.3%,83.3%,110%,91.5%,83.1%,84.1%,94.8%,89.5%,109%,101%,89.3%,82.5%,96.6%,100%,95%,95.1%,107%,98.2%,83.7%
O=C(Nc1nc(-c2ccc(Cl)cc2)nc2c1sc(=S)n2-c1ccccc1)C(F)(F)F,49.2%,23.7%,49.4%,9.09% (active),13.6%,-4.79% (active),25.2%,19.5%,-72.1% (active),21%,37.5%,57.2%,21.2%,37.5%,29%,36.1%,7.16% (active),8.63% (active),51.1%,40.3%
COc1cc2cc(NCc3cccc(Cl)c3)nc(C)c2cc1OC,22.6%,35.8%,37.4%,51.4%,22.7%,57.8%,18.3%,41.3%,39.9%,31.6%,62.8%,8.28% (active),80.6%,41.6%,40.3%,41.3%,26.1%,5.02% (active),69.8%,29.4%
COC(=O)c1c2c(c(C)[n+]([O-])c1C)C(=O)C(NCc1cccc(OC)c1)=CC2=O,25.4%,83.2%,22.6%,53.2%,14.6%,54.5%,10.8%,12.9%,54.3%,-63.4% (active),54.8%,13.7%,-89.9% (active),5.97% (active),38.7%,36.8%,69.9%,11.4%,-25.5% (active),12.9%
O=C1/C=C/[C@@H](O)[C@@H]2C[C@@H](O)C[C@H]2/C=C/CCC[C@H](CCc2ccccc2)O1,13.3%,-28.6% (active),35.9%,30.1%,15.5%,-16.5% (active),7.89% (active),16.6%,-54.7% (active),-72.5% (active),14.1%,17.7%,-14.2% (active),-65.1% (active),-4.18% (active),16.6%,1.38% (active),26.3%,25.4%,7.17% (active)
CCCCCCCCCc1ccc(OCCOCCOCCOCCOCCOCCOCCOCCOCCO)cc1,7.69% (active),17.3%,57.3%,128%,11.2%,-9.71% (active),-9.88% (active),17.3%,27.4%,109%,31.5%,10.5%,-10.2% (active),-38.1% (active),29%,28.1%,0.0887% (active),29%,-25.2% (active),-11.3% (active)
N#Cc1c(-c2ccccc2)cc(-c2ccccc2)n(CCCC(=O)Nc2ccccc2N)c1=O,73.5%,73.9%,102%,64.7%,33.5%,62.1%,32.4%,57.4%,63.9%,92.3%,87.4%,20.2%,47.4%,69.9%,55.8%,59.5%,35.1%,52.5%,78.2%,39.8%
O=C(CN1C(=O)S/C(=C\c2ccccc2)C1=O)Nc1ncc(Cc2ccccc2Cl)s1,102%,95.7%,95.9%,103%,110%,108%,81%,98.6%,107%,113%,87%,97.3%,104%,101%,125%,87.9%,100%,94.8%,96.9%,102%
Clc1ccc2c(c1)C(c1c[nH]c3ccccc13)(c1c[nH]c3ccccc13)CCO2,93.5%,79.7%,90.8%,46.4%,85.3%,43.1%,-62.7% (active),24.6%,80.8%,51.4%,88%,73.1%,106%,55.5%,95.6%,71.5%,70%,95.4%,38.1%,69%
COc1ccc(Nc2nc(-c3cc(O)c(C)c(C)c3O)cs2)cc1,78.1%,96.3%,90.9%,69.9%,39%,90.5%,34.8%,58%,102%,115%,87.3%,23.9%,95.2%,88.5%,78.7%,64.7%,84.1%,81.6%,98.1%,76.2%
COc1ccc2[nH]c(C(=O)N3CCN(C(=O)OCc4ccc5c(Cl)cc(Cl)c(O)c5n4)CC3)cc2c1,-85.8% (active),-4.54% (active),29.1%,-61.5% (active),-58.9% (active),-65.4% (active),-70.8% (active),-68% (active),-91.7% (active),-81.6% (active),-88.6% (active),4.22% (active),-94.4% (active),-82.2% (active),-92.9% (active),-91.1% (active),34%,-99.3% (active),-43.2% (active),-66.4% (active)
COC(=O)c1nc(-c2ccc(C)cc2)oc1S(=O)(=O)c1cccc(OC)c1,92.6%,87%,93.3%,96.2%,104%,79.6%,33.8%,97.5%,85.2%,-8.96% (active),104%,11.6%,-12.3% (active),94.1%,77%,92.8%,104%,101%,97.5%,90.4%
Cn1ccc(=O)c(C(=O)Nc2nsc3ccc([N+](=O)[O-])cc23)c1,91.3%,76.7%,45.2%,96.4%,48.2%,41.2%,53.3%,74.9%,56.2%,76.9%,63.2%,78.3%,65.7%,47.9%,35.9%,74.9%,110%,77.6%,89.6%,46.6%
COc1ccc(C2=C(Br)C(=O)c3nc(C)ccc3C2=O)cc1,88.1%,83%,88.4%,86.8%,95.7%,78%,24%,98%,103%,0.376% (active),105%,36.7%,91.7%,73.2%,95.2%,94.6%,105%,94.8%,64.2%,92.8%
COc1ccccc1CNc1c2ccccc2nc2ccccc12,30.9%,39.9%,48.6%,44.5%,10.2%,18.2%,62.4%,34.2%,39.3%,12.8%,50.5%,10.1%,45.9%,57.6%,30.6%,65.1%,37.4%,21.2%,64.1%,40.8%
